This note sets out measurements from PubChem BioAssay AID2551 (National Center for Advancing Translational Sciences (NCATS), 2010).

The campaign covered roughly 310,000 compounds. About 17,000 (5.5%) were called active. Entries that show only a call come without a potency. Roughly 11% stayed inconclusive and do not appear here. For the sample, actives were picked, then their nearest neighbours and some compounds at random. Unmarked numbers belong to inactive results. Calls follow the shape of the dose curve; as a rule, active = well fitted inhibition curve with a large enough effect; inconclusive = small, poorly fitted or top-dose-only effect, or effect the other way; inactive = no such curve, though single readings can be large or run the other way.
Potency is read from the fitted curve at half-maximal effect.

The target of the assay is Nuclear receptor ROR-gamma (Mus musculus) (UniProt P51450). As to the kind of experiment: qHTS for inhibitors of ROR gamma transcriptional activity. Also: nearly all actives have a fitted effect of over 60% in size. The settings on record: Drosophila S2 Gal4-RORgamma UAS-luciferase reporter, 20 h; series mostly up to 53.6 µM. The text has this: NIH Molecular Libraries Probe Production Network [MLPCN] NIH Chemical Genomics Center [NCGC] MLPCN Grant: R03 DA026211-01 Assay Provider: Dan Littman, New York University Assay Overview: The retinoic acid-related orphan receptor (ROR) gamma is a transcription factor that has a central role in the differentiation of Th17 cells, a subset of T helper cells that secrete the inflammatory cytokines IL-17, IL-17F, and IL-22. Th17 cells have been implicated in graft versus host disease, autoimmune disease and asthma. ROR gamma is induced in naive T helper cells in the presence of TGF-beta combined with IL-6, IL-21, or IL-23, and thereafter directs the expression of the Th17 lineage cytokines. To study the mechanism of action of ROR gamma, an insect cell-based assay was screened. This Drosophila Schneider cell line was stably transfected with two vectors: a gene expressing a fusion of the Gal4 DNA binding domain and ROR gamma transactivation domain under the control of the metallothionine promoter and a Photinus luciferase reporter regulated by the Gal4 binding site enhancer, UAS. […] Small molecule inhibitors of ROR gamma activity are detected by a decrease in luciferase reporter activity.
Nuclear receptor ROR-gamma (Mus musculus), sequence (P51450 whole entry, looked up, the tested form may be a part): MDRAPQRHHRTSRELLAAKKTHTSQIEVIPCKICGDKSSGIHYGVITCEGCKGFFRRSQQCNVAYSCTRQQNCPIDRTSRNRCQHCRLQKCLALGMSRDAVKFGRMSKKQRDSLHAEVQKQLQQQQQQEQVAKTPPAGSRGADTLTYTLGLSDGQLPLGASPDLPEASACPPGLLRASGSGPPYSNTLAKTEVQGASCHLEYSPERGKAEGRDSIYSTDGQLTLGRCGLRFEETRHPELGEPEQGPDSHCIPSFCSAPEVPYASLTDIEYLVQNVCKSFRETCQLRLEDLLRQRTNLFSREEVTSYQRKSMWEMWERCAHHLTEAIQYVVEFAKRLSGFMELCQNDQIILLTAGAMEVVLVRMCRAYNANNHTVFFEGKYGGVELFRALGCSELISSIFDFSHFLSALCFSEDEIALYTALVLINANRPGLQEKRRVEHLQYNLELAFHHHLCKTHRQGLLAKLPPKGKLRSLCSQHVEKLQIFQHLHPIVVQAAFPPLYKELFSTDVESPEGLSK
Assay Protocol Summary: For screening, 600 cells in 4 uL/well were dispensed into white solid 1536-well plates (Grenier) using a solenoid-based dispenser. Following transfer of 23 nL compound or DMSO vehicle by a pin tool, the plates were incubated 1 hr at ambient temperature, and 1 uL/well copper sulfate (700 uM final concentration) was added. The plates were centrifuged 15 s at 1000 RPM and incubated 20 hr at ambient temperature. After addition of 1.5 uL Photinus luciferase detection reagent, the plates were incubated 10 min at ambient temperature and then read by an ViewLux (Perkin Elmer) to detect luminescence. Keywords: NIH Roadmap, MLPCN, MLI, MLSMR, qHTS, NCGC, qHTS, nuclear hormone receptor, retinoic acid-related orphan receptor, ROR gamma
In general terms: In qHTS, concentration-response curves come from the screen itself.
`CCCCC(=O)N/N=C/c1c(O)n(CC)c(=S)n(CC)c1=O`: the Potency was 2 µM (active).

Consider `CC[C@@H]1CN2CC[C@@H]1C[C@H]2[C@H](O)c1ccnc2ccc(OC)cc12`, for which the Potency result is “inactive”.

Turning to `CN1C2C=C(N(C(=O)c3ccc(Cl)cc3)c3ccccc3)CC1CC2` (stereo not given), the Potency result was “inactive”.

For the molecule `CCNC[C@H](O)c1cccc(O)c1`, the activity change, negative = inhibition was -12.3% [at 2.98 µM].

Consider `c1csc(CN2CCCC3(CCNCC3)C2)n1`, for which the Potency result is “inactive”.

For `CCC(C)C(=O)O[C@@H]1C[C@@]2(C)C(c3ccoc3)OC(=O)CC23OC2(C)O[C@@]14[C@@]1(C)C(CC(=O)OC)C5(C)CC1(O)C(O)(C5OC(=O)C1(C)OC1C)C(OC(C)=O)[C@@]34O2` (stereo not given in full), the Potency result was “inactive”.

With `c1ccc2sc(C3CCCNC3)nc2c1` (stereo not given), the Potency result is “inactive”.

Take `Fc1ccc(C(OCCN2CCN(C/C=C\c3ccccc3)CC2)c2ccc(F)cc2)cc1`: the Potency is 14.1 µM (active).

With `CCCCCn1c(=O)c(C(=O)Nc2c(C)n(C)n(-c3ccccc3)c2=O)c(O)c2ccccc21`, the Potency result is “inactive”.

`O=C(N/N=C/c1ccc([N+](=O)[O-])o1)c1cc([N+](=O)[O-])cc([N+](=O)[O-])c1O`: the Potency entry is “inactive”.

Turning to `c1ccc2sc(N3CCNCC3)nc2c1`, the Potency entry was “inactive”.

For `C[C@H]1C/C=C/[C@@H]2[C@@H]3O[C@]3(C)[C@@H](C)[C@H]3[C@H](Cc4ccccc4)NC(=O)[C@]32OC(=O)O/C=C/[C@](C)(O)C1=O`, the Potency entry is “inactive”.

Take `Cc1ncsc1CCCl`: the Potency result is “inactive”.

Consider `c1ccc(N2CC[C@@]3(CCCNC3)C2)nc1`, for which the Potency entry was “inactive”.

In the case of `CCN1C[C@@]2(COC)CC[C@H](OC)[C@]34[C@@H]1[C@]1(OCO[C@@]15C[C@@H](OC)C1C[C@H]3[C@H]5[C@@H]1OC)[C@H](O)[C@@H]24`, the Potency result is “inactive”.

As to `CN1CCCC(=C(c2cccs2)c2cccs2)C1`, the Potency result is “inactive”.

For `C/C(=C\C=C/[C@@H](C)C(=O)O)[C@H]1CN[C@H](C(=O)O)[C@@H]1CC(=O)O`, the Potency entry is “inactive”.

In the case of `CC(=O)c1c(O)c(C)c(O)c(Cc2c(O)c3c(c(C(=O)/C=C/c4ccccc4)c2O)OC(C)(C)C=C3)c1O`, the Potency result was “inactive”.

Take `CCCCC/C=C\C/C=C\C/C=C\C=C\[C@H](CCCC(=O)O)OO`: the Potency result was “inactive”.

Consider `COc1ccc(C2N3CC(C)(C)CN23)cc1` (stereo not given), for which the Potency entry was “inactive”.

For `N#CC(C#N)=Cc1cc(O)c(O)c([N+](=O)[O-])c1`, the Potency result is “inactive”.

With `O=C(N/N=C/c1c(O)n(C2CC2)c(=S)[nH]c1=O)c1ccccc1`, the Potency was 14.1 µM (active).

With `C[C@H]1CC[C@@]2(NC1)O[C@@H]1C[C@H]3[C@@H]4CC=C5C[C@@H](O)CC[C@]5(C)[C@@H]4CC[C@]3(C)[C@@H]1[C@@H]2C`, the Potency result was “inactive”.

For `CC(C)(C)C(O)(CCc1ccc(Cl)cc1)Cn1cncn1` (stereo not given), the Potency entry is “inactive”.

Regarding `CC(=C1C(=O)c2ccccc2C1=O)N1CCN(CCN=Cc2c(O)n(C)c(=O)n(C)c2=O)CC1`, the Potency was 7.08 µM (active).

Take `CCOc1cccc(=NC2CCCCC2)c2c(C)[nH]c(C)c12`: the Potency result was “inactive”.

As for `CN(C)C[C@H]1CCCC[C@]1(O)c1cccc(O)c1`, the Potency result was “inactive”.

On to `O=c1oc2ccccc2c(O)c1C(c1ccccc1O)c1c(O)c2ccccc2oc1=O`, for which the Potency entry was “inactive”.

With `c1ccc(CN2CC[C@@]3(CCCNC3)C2)cc1`, the Potency result was “inactive”.

As to `CC[N+]1(CCOC(=O)C(O)(c2ccccc2)c2ccccc2)CCCCC1`, the Potency entry was “inactive”.

Consider `CC/C(=N\NC(=O)c1ccccc1O)c1c(O)n(Cc2ccccc2)c(=O)[nH]c1=O`, for which the Potency was 12.6 µM (active).

For the molecule `Cc1ncc(CC(=O)n2cc(C(=O)c3cc(Cl)ccc3O)cn2)s1`, the Potency is 7.94 µM (active).

As to `CCCCCCCCCCCCN=C(N)N`, the Potency entry was “inactive”.

For `C=CCN1CCC23c4c5ccc(O)c4O[C@H]2C(=O)CC[C@@]3(O)C1C5` (stereo not given in full), the activity change, negative = inhibition was 14.1% [at 10 µM].

Turning to `Cc1cccc([C@H](C)c2cnc[nH]2)c1C`, the Potency result is “inactive”.

As to `CCCCC/C=C\C/C=C\C/C=C\C/C=C\CCCCCC(=O)NCCO`, the Potency entry is “inactive”.

As to `O=c1[nH]c(=S)n(C2CC2)c(O)c1/C=N/N1CCOCC1`, the Potency entry is “inactive”.

In the case of `O=c1[nH]c(=O)n(-c2ccccc2)c(O)c1C=NC12CN3CN(CN(C3)C1)C2`, the Potency result was “inactive”.

`CN[C@@H]1C[C@H]2O[C@@](C)([C@@H]1OC)n1c3ccccc3c3c4c(c5c6ccccc6n2c5c31)C(=O)NC4`: the activity change, negative = inhibition is -41% [at 10 µM].

Consider `NC[C@H](O)c1ccc(O)cc1`, for which the activity change, negative = inhibition was 3.67% [at 16.9 µM].

For the molecule `Cc1cc(C)cc(C(=O)N(CCc2ccccc2)C2=CC3CCC(C2)N3C)c1` (stereo not given), the Potency is 12.6 µM (active).

Turning to `O=c1[nH]c(=O)n(Cc2ccccc2)c(O)c1/C=N/Nc1c(F)c(F)c(F)c(F)c1F`, the Potency result is “inactive”.

For the molecule `CCCCCn1c(=O)c(C(=O)NCc2ccccc2)c(O)c2ccccc21`, the Potency was 12.6 µM (active).

Regarding `CNC(C)[C@@H](O)c1ccccc1` (stereo not given in full), the Potency result is “inactive”.

For `CCCCC/C=C\C/C=C\C/C=C\CCCCCCC(=O)NCCO`, the Potency result is “inactive”.

As to `COC([CH2][Hg])CNC(=O)c1ccccc1OCC(=O)O` (stereo not given), the Potency result is “inactive”.

With `CCC1(c2ccccc2)C(=O)NC(=O)N(C)C1=O` (stereo not given), the Potency result is “inactive”.

Turning to `N#CCCCl`, the Potency entry was “inactive”.

Consider `CCC(=NCc1ccco1)c1c(O)n(Cc2ccccc2)c(=O)[nH]c1=O`, for which the Potency entry was “inactive”.

In the case of `CC[C@H]1CN2CCc3cc(OC)c(OC)cc3[C@@H]2C[C@@H]1C[C@H]1NCCc2cc(OC)c(OC)cc21`, the Potency was 1.26 µM (active).
